The list shows a part of the results. The hit rate among all sequences tested is not known here.
B1: VH:VL chains; a variant is named by its letters at X, in order (parent)
chain 1: QVQLVQSGAEVKKPGASVKVSCKASGYTFTDYXMHWVRQAPGQGLEWMGXVNPNXXXTTYNQKFEGRVTMTTDTSTSTAYMELRSLRSDDTAVYYCARXNXLDXWGQGTTVTVSS
chain 2: DIQMTQSPSSLSASVGDRVTITCSVSSSVSSIYLHWYQQKPGKAPKLLIYSTSNLASGVPSRFSGSGSGTDFTLTISSLQPEDFATYYCQVYSGYPLTFGGGTKVEIK

Variants of: B1
Assay: yeast display scFab, FACS + sequencing
Conditions: with MET
Outline: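 Heavy-chain CDR mutant scFab yeast surface library, enriched by two magnetic rounds on HGFR-Fc-coated Protein A beads and then by FACS. Cells were labelled with 1 nM HGFR-Fc in PBSB with 1% milk and anti-Myc for 3 h at room temperature, and the top 50% antigen-positive cells were gated. Round-3 sorted and input populations were deep sequenced in two replicates. Antigen binding call: positive if a sequence occurred in both antigen-positive samples, negative if it occurred only in input.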

Variant	antigen binding call
YRGKSALA	binds
FAGGGFAV	no binding
FAAGGAWA	no binding
FAGGSFAS	binds
FAGTSVGS	no binding
FRGGGSVS	binds
FREGGAVS	no binding
FAAGSSGS	no binding
FAAGGAAS	binds
FRGGGAVS	binds
DTERDDAV	no binding
DGGTGDVF	no binding
FAGGGAGA	no binding
FAGGGAGS	binds
FAGGGASD	no binding
YTEEGDWV	no binding
SAAGGDVA chain 1 L45S	no binding
YRKGSAGD	binds
YRKGSALD	binds
YEKGGAGD	binds
YEKGGDVD	no binding
YRKGTAGD	binds
YRRANFLD	no binding
YEGGGDGD	no binding

Variant	antigen binding call
YAGEGDGA	no binding
VTTADDWV	no binding
YRGKGVGV	no binding
YKGRGVGV	binds
YKGRGVVV	binds
YKERDVGV	no binding
SKEGGVGV	no binding
YKGKGVGV	binds
DKGRSVGV	no binding
AARADDGS	no binding
SAAGGDGV chain 1 L45S	no binding
FGRGGVGD	no binding
FTETGAGD	no binding
FRERGAGY	no binding
FTEEGAGD	no binding
FRRGGAVD	binds
FRRGGSVD	binds
FRRGGAGD	binds
FRERGAGD	binds
VATGDFGV	no binding
YKKTGDLY	no binding
YETETALY	no binding
SKGENALY	no binding
YKTGGALY	binds

Variant	antigen binding call
VKTGGDVY	no binding
YKAGGALY	binds
AARADDAV	no binding
DATGGAGD	no binding
YRTGGAWD	binds
YRTGGSGD	binds
YRTGGAGD	binds
DREEGSGD	no binding
FATGGSGD	no binding
YRTGDSGD	binds
SETGGAGD	no binding
FTRTNFLS	no binding
VKEKGDVA	no binding
YKRRGSAA	binds
YKARGSAA	binds
YTRAGSAA	no binding
YRAKGSAA	binds
YRGRSSAA	binds
YAARGSAA	no binding
DAKTDDGV	no binding
DKEGGDGY	no binding
YGGGGVAA	no binding
YRARSSAA	binds
YGAAGSAA	binds

Variant	antigen binding call
YTGRGSAA	binds
AREKGSAA	no binding
YGATSSLA	no binding
YTKRGSAA	no binding
YREKGSAA	binds
AAEGGYAV	no binding
VKGASDWA	no binding
VTTKSDSA	no binding
VTTKSDGA	no binding
YRARGSAA	binds
YRARGSLA	binds
YTARGSAA	binds
YREKGAAA	binds
DTRGADAV	no binding
DEGAGDGF	no binding
YKTRGSAA	binds
YRARSSLA	binds
YKTRGFGA	no binding
FAARAFGV	no binding
SEEASDGA	no binding
YREGGFVA	no binding
YRAGGVVA	binds
YRAGGSVA	binds
YRKGGFVA	no binding

Variant	antigen binding call
YRAGGFVA	binds
YRAGGYVA	binds
DTGTGSSA	no binding
STTKSDGV	no binding
VAGTGDWA	no binding
YKGKGALD	binds
YKGGGALD	binds
FKGKGVGD	no binding
YKEEDSLD	no binding
FKGKGAGD	binds
YKKGGSLD	binds
YKGAGALD	no binding
DTTGSASD	no binding
VAGGDDWV	no binding
YKGKGSLD	binds
FKGRGALA	binds
FKGKGALD	binds
YRAGASAV	binds
VRAGADAV	no binding
YAGEASAV	no binding
YRGAASAV	binds
SEARSSAD	no binding
YRAGSSAD	binds
DAGEASAV	no binding

Variant	antigen binding call
YAEESSAD	no binding
YRARSSAD	binds
VRAGADSV	no binding
DAGTAFSS	no binding
VEREADWF	no binding
YRAKGSAD	binds
YREKDSAD	binds
YAEKDAGD	no binding
FREKDSAD	no binding
YRARGSAD	binds
YRAGASAD	binds
DTEEGDVA	no binding
DAKEGDAD	no binding
DTGEADAS	no binding
VKGKGAWD	binds
VRGKGAAD	binds
VAGKGAGD	no binding
VEGKGAGD	no binding
VAGKGVLD	no binding
VKGEAAWD	no binding
VRGKGAWD	binds
VRGKGAVD	binds
